Out of some 2,200 compounds screened, about 45 (2%) were called active. Only a sample is shown. Potency and affinity values are given separately. Unmarked numbers belong to inactive results. The rule behind the calls is not given here.
Molecular target: Runt-related transcription factor 1 (Homo sapiens) + Core-binding factor subunit beta (Homo sapiens) (UniProt Q01196+Q13951)
Test: Runt domain/CBFb-SMMHC interaction disruptors – biochemical, TR-FRET (AID 1438)
Details: at 20 µM, hits give high values

Sequence of Runt-related transcription factor 1 (Homo sapiens) + Core-binding factor subunit beta (Homo sapiens) (Q01196 whole entry, looked up, the tested form may be a part): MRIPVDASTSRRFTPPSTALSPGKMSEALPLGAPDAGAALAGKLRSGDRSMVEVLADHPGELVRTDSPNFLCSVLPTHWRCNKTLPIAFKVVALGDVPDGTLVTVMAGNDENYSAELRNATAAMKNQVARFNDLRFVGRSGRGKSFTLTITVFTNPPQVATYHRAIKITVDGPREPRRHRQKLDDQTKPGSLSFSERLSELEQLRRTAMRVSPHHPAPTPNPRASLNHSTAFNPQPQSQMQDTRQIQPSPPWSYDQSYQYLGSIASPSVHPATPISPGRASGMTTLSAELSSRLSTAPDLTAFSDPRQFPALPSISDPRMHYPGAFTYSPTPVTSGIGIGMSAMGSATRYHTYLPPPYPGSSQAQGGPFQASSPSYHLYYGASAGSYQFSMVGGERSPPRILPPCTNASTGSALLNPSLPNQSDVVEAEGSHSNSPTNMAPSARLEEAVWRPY
Sequence of Runt-related transcription factor 1 (Homo sapiens) + Core-binding factor subunit beta (Homo sapiens) (Q13951 whole entry, looked up, the tested form may be a part): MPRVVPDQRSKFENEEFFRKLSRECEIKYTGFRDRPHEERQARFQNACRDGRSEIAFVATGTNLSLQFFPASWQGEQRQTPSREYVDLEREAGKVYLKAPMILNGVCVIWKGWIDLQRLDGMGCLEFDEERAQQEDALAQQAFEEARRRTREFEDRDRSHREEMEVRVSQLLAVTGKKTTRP

First: Cc1cc(O)ccc1N/C=C(\C#N)c1nc2ccccc2o1
Second: Cc1cc(Nc2ccccc2)nc2cc(O)ccc12
The inhibition of the first is lower: 8% for the first, 15.5% for the second.

First: CCN1C2=C(C(=O)CCC2)C(c2ccc(O)c(Br)c2)C2=C1CCCC2=O
Second: CCCN1C2=C(C(=O)CCC2)C(c2ccc(O)c(Br)c2)C2=C1CCCC2=O
The inhibition of the first is lower: 19.7% for the first, 24.4% for the second.

First: C=CCOc1ccc(C2C(C#N)=C(N)N(Nc3ccccc3)C3=C2C(=O)CCC3)cc1OC (stereo not drawn)
Second: O=C1CCCC2=C1C(c1ccc(Br)cc1)c1c([nH]c(=S)[nH]c1=O)N2 (stereo not drawn)
The inhibition of the first is lower: 32.3% for the first, 42.6% for the second.

First: Cc1ccc(C2C3=C(CC(C)(C)CC3=O)N(CCN3CCOCC3)C3=C2C(=O)CC(C)(C)C3)cc1
Second: N=c1c(C(=O)NCc2ccc(F)cc2)cc2c(=O)n3ccccc3nc2n1CCCN1CCOCC1
The inhibition of the first is higher: 42.9% for the first, 38.7% for the second.

Compared with N#Cc1c(N)[nH]c(=S)c(C#N)c1-c1ccccc1, CCn1c(O)c(C=Nc2ccccc2)sc1=S is higher in inhibition: -64.2% for the first, -3.7% for the second.

First: CCOC(=O)c1cc2c(=O)n3ccccc3nc2n(CCCOC)c1=NC(=O)c1ccncc1
Second: CCOC(=O)c1cc2c(=O)n3ccccc3nc2n(Cc2ccccc2)c1=N
The inhibition of the first is lower: 2.5% for the first, 41.8% for the second.

First: COCCN1C=C(C(=O)OC)C(c2cc(Br)c(OC)c(OC)c2)C(C(=O)OC)=C1
Second: C=CCn1c(=N)c(C(=O)NCCCOC)cc2c(=O)n3cccc(C)c3nc21
The inhibition of the first is higher: 47.6% for the first, 2.9% for the second.

First: COC(=O)C1C(O)CCC2CN3CCc4c([nH]c5ccccc45)C3CC21 (stereo not drawn)
Second: c1ccc(-c2nc(N3CCCCC3)nc3ccccc23)cc1
The inhibition of the first is lower: -11.7% for the first, 25.8% for the second.

Compared with Cn1c(=O)nc2n(Cc3ccccc3)c3ccccc3cc-2c1=O, Cc1cccn2c(=O)c3cc(C(=O)NCc4ccco4)c(=N)n(CCc4ccccc4)c3nc12 is lower in inhibition: 36.1% for the first, -9.3% for the second.

Compared with CCc1nnc(NC(=O)C2(C)COC(c3ccccc3)OC2)s1 (stereo not drawn), Cc1ccc(CNC(=O)c2cc3c(=O)n4ccccc4nc3n(CC3CCCO3)c2=N)cc1 (stereo not drawn) is higher in inhibition: -7% for the first, 36.3% for the second.

Going from CCC(C)(C)n1nnnc1C(c1cc2cc3c(cc2[nH]c1=O)OCO3)N1CCN(C)CC1 (stereo not drawn) to N=c1c(C(=O)NCc2ccc3c(c2)OCO3)cc2c(=O)n3ccccc3nc2n1Cc1cccnc1, the inhibition rises from 39.5% to 48.7%.

First: CCCNC(=O)Cn1sc2nc(C)cc(C)c2c1=O
Second: CCc1cc2c(COC(=O)c3c(C)noc3C)cc(=O)oc2cc1O
The inhibition of the first is higher: -3.9% for the first, -33.2% for the second.

Compared with O=C(O)CSc1c2c(nc3cc(C(=O)N4CCOCC4)ccc13)CCCC2, O=C(Cn1c2ccccc2c(=O)c2ccccc21)N/N=C/c1ccc(N2CCCC2)c([N+](=O)[O-])c1 is higher in inhibition: -4.9% for the first, 10.6% for the second.

First: O=C(Cn1c2ccccc2c(=O)c2ccccc21)Nc1cccc(F)c1
Second: O=C(Cn1c2ccccc2c(=O)c2ccccc21)Nc1ccccc1F
The inhibition of the first is higher: 39% for the first, -15.4% for the second.

Going from O=C(CCC(=O)N/N=C/c1cc(Cl)cc(Cl)c1O)NCc1ccccc1 to N=c1c(C(=O)NCc2ccc(F)cc2)cc2c(=O)n3ccccc3nc2n1Cc1cccnc1, the inhibition rises from -4.9% to 48.7%.

Going from COc1ccc(CCn2c(=N)c(C(=O)NCc3ccco3)cc3c(=O)n4cccc(C)c4nc32)cc1 to COc1ccc(CNC(=O)c2cc3c(=O)n4ccccc4nc3n(Cc3cccnc3)c2=N)cc1, the inhibition rises from 21.9% to 29.1%.

For N=c1c(C(=O)NCc2ccco2)cc2c(=O)n3ccccc3nc2n1Cc1ccccc1, the inhibition was 65% (active).
